# NR5A2 inv ag – LRH-1 (NR5A2) inverse agonists, primary screen, cell-based, luminescence, HEK293T, StAR-luciferase reporter. actives 0.13% (n = 360,000). Nuclear receptor subfamily 5 group A member 2 (Homo sapiens), O00482. LRH-1 transfected, 24 h. inhibition, % at 3.6 µM. AID 602396, 2012;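 active = inhibition above the mean inhibition of all tested compounds plus 3 SD, cut at about 73% in these data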
# SRC2 inh – inhibition of GAL4-SRC2 driven luciferase reporter, primary screen, SRC2 inhibitor project, cell-based, luminescence; HEK293 GAL4-SRC2 luciferase reporter; actives 0.17% (n = 370,000); inhibition, % at 9 µM; Nuclear receptor coactivator 2 (Homo sapiens), Q15596;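 active = inhibition above the mean inhibition of all tested compounds plus 3 SD, set per campaign, cut at about 52% in these data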
# NCOA3 inh – SRC3 coactivator transcriptional activity inhibitors, primary screen, cell-based, luminescence; HEK293 GAL4-SRC3 luciferase reporter; Nuclear receptor coactivator 3 (Homo sapiens), Q9Y6Q9; actives 0.17% (n = 360,000); inhibition, % at 3.6 µM;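 active = inhibition above a per-campaign cutoff, the mean of all compounds plus 3 SD, cut at about 60% in these data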;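 also: higher means less SRC3-driven luciferase light from the GAL4 reporter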
# NR2F2 inh – NR2F2 transcriptional activity inhibitors, primary screen, cell-based, luciferase reporter, HEK293T, luminescence | HEK293T NGFI-A luciferase reporter | inhibition, % at 8.6 µM | actives 0.7% (n = 370,000);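 active = inhibition above a per-plate cutoff, mean inhibition of test wells between control levels plus 3 SD, cut at about 38% in these data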;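 also: cells cotransfected with COUP-TFII expression vector driving the NGFI-A reporter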
# Target sequence (P24468 whole entry, looked up): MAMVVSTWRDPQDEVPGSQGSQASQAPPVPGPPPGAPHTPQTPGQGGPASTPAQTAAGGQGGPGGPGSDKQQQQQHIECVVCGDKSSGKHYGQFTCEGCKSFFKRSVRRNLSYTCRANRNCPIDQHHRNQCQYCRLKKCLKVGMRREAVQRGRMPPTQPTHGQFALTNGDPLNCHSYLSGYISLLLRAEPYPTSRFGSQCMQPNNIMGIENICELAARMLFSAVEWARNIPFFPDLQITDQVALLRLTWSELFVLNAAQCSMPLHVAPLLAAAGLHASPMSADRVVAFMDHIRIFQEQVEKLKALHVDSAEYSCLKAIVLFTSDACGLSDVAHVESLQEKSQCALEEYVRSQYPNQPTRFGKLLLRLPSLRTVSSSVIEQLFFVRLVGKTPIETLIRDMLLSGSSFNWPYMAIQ
# SRC1 inh – SRC1 coactivator transcriptional activity inhibitors, primary screen, cell-based, luminescence; AID 588354, 2011; actives 0.12% (n = 360,000); inhibition, % at 3.6 µM; HEK293 GAL4-SRC1 luciferase reporter;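 active = inhibition above the campaign mean plus 3 SD, with each screening campaign given its own cutoff, cut at about 60% in these data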
# Hits are given with their value; 0 = inactive; - = no result shown; ! = not confirmed by another sample. Rows were chosen to be rich in hits. Some 0.81% of all compounds tested hit in one or more screens of this group.
SMILES,NR5A2 inv ag,SRC2 inh,NCOA3 inh,NR2F2 inh,SRC1 inh
CCc1c(OC(C)=O)c2ccccc2n(C)c1=O,0,0,0,0,0
S=C(NCCCCN(Cc1ccc(Cl)cc1)c1ccc(Br)cn1)NCCCc1cnc[nH]1,95,0,0,0,0
Cc1ccc(OCC(=O)Nc2ccc(N3CCN(C(=O)c4ccco4)CC3)cc2)cc1C,0,0,0,0,0
OC[C@@H]1CN(Cc2ccc(-c3ccccc3)cc2)C[C@H](n2cnc3c(NCc4ccco4)ncnc32)O1,0,0,0,52,0
CCCC(=O)Nc1cccc(NC(=O)c2ccccc2Br)c1,0,52,0,0,0
COc1ccc(CN2CCC(CNC(=O)NC3CCC(C)CC3)CC2)cc1 (centres undefined),-,0,-,0,-
O=C1c2cccc3cc([N+](=O)[O-])cc(c23)C(=O)N1CCN1CCCC1,76,0,0,0,0
CCN(CC)S(=O)(=O)c1ccc(Cl)c(NC(=O)COC(=O)c2ccc(O)cc2)c1,0,0,0,0,0
CS(=O)(=O)c1ccc(Sc2nc3ccccc3s2)c([N+](=O)[O-])c1,0,-,73,-,0
O=C(CSc1nc2ccccc2nc1N1CCOCC1)N1CCN(S(=O)(=O)c2cccc([N+](=O)[O-])c2)CC1,-,0,-,0,-
O=C(NCc1cccs1)c1nc2c(nnn2Cc2ccccc2Cl)c(=O)[nH]1,101.1,56.0,90.2,65.0,0
O=C(NCc1ccccc1)c1c[nH]c2ccc(S(=O)(=O)Nc3ccc4c(c3)OCCO4)cc2c1=O,0,0,0,0,0
O=C(c1ccc(-c2ccccc2)cc1)c1ccccc1C(=O)N1CCOCC1,0,0,0,0,0
Cc1ccc(-n2c(SCC(=O)Nc3cccc4ccccc34)nnc2-c2ccccc2)cc1,-,0,-,0,-
CCN(CC)c1ccc(C(NC(=O)C(C)C)c2ccc3cccnc3c2O)cc1 (centres undefined),96,0,0,0,0
Cc1cc(C)c(S(=O)(=O)/N=C2/C=C(Sc3ncn[nH]3)C(=O)c3ccccc32)cc1C,0,62,71,62,0
CN(C)c1ccc(/C=C/c2ccc3ccccc3[n+]2C)cc1,97,0,70,72,63
COC(=O)c1cc(S(=O)(=O)N2CCN(c3cccc(C(F)(F)F)c3)CC2)cn1C,-,0,-,0,-
CC(C)(C)c1nnc(N/N=C/c2ccccc2O)n(N)c1=O,0,0,79,0,70
Cc1ccc(Cl)cc1NC1=C/C(=N\S(=O)(=O)c2cccs2)c2ccccc2C1=O,0,0,85!,0,72!
CCCC(=O)N1CCN(c2ccc(NC(=O)c3cc4ccccc4o3)cc2Cl)CC1,0,0,75.7,0,0
COc1ccc(NC(=O)C2Cc3c(-c4ccncc4)ccnc3O2)cc1OC (centres undefined),0,0,0,0,0
Cc1cc(C=C2C(=O)c3ccccc3C2=O)c(C)n1-c1ccccc1,0,0,85,0,0
O=C(OCc1ccccc1)N1CCC2CC1c1ccc(N3CCN(Cc4ccccc4)CC3)cc12 (centres undefined),-,0,-,0,-
CC(C)CCc1noc(CN(C)CCC2CCOCC2)n1,0,0,0,0,0
SMILES,NR5A2 inv ag,SRC2 inh,NCOA3 inh,NR2F2 inh,SRC1 inh
CCc1ccc(-c2cc(C(=O)N/N=C/c3c[nH]c4ccccc34)[nH]n2)cc1,0,0,0,0,0
COc1cccc(CNC(=O)CN2CCCc3ccccc32)c1,-,0,-,0,-
COC(=O)[C@H](C)N(CCc1cn(Cc2ccccc2)nn1)S(=O)(=O)c1ccccc1Br,-,0,-,0,-
COc1cc(NS(C)(=O)=O)ccc1Nc1c2ccccc2nc2ccccc12,0,0,64.1,0,61.8
COC(=O)[C@]12C[C@H](CC(=O)NCc3cccc(C(F)(F)F)c3)C(=O)N(Cc3ccco3)C1=C[C@H](COCc1ccccc1)O[C@@H]2C,-,0,-,0,-
Cn1c(/C=C/c2ccc(Cl)cc2)c([N+](=O)[O-])c(=O)n(C)c1=O,0,0,61.8,0,0
COCc1[nH]nc2c1C(c1ccc(F)cc1)NC2=O (centres undefined),-,0,-,0,-
COc1ccc(Nc2ncnc3ccc(Br)cc23)cc1OC,0,-,0,-,61.2
CCCN(CC)c1ncnc2[nH]ncc12,0,55,65,0,65
Cn1nc(CC(=O)N2CCN(c3ccccc3)CC2)c2ccccc2c1=O,0,0,0,0,0
CC(=O)CC[C@@H]1CC[C@]2(CCCN(C(=O)C(C)(C)C)C2)O1,-,0,-,0,-
O=C(/C=C/c1cn(-c2ccccc2)nc1-c1cccnc1)N1CCCC1,0,0,0,0,0
COc1ccc(NC(=O)/C(Cl)=C(/Cl)S(=O)Cc2ccc(Cl)cc2)cn1 (centres undefined),0,64.5,0,66.3,0
CN(CCCS(=O)(=O)[O-])c1ccc(/C=C/c2ccc3ccccc3[n+]2C)cc1,0,0,0,0,0
COc1cccc(/C=N/Nc2cc(-n3nc(C)cc3-c3ccccc3)ncn2)c1O,0,0,0,0,0
O=S1(=O)c2c(cccc2N2CC[C@@H](O)C2)OCCCN1C1CC1,-,0,-,0,-
O=C(O)CCSCC(=O)c1ccc2c(c1)OCCO2,0,56,0,0,0
COc1ccc(C=NNC(=O)Cc2cc(=O)[nH][nH]2)c(OC)c1,-,0,-,0,-
CC(C)(C)c1ccc2c(c1)OC(C(=O)N/N=C\c1ccc[nH]1)CO2 (centres undefined),0,0,0,0,0
COc1ccc(-n2c(SCC(=O)Nc3cccc4ccccc34)nnc2-c2ccco2)cc1,-,0,-,0,-
CC1CCN(Cc2c(C(=O)N/N=C/c3cc(Br)ccc3O)nnn2-c2nonc2N)CC1,0,0,68,0,0
Nc1nc(N)nc(-c2cc(O)ccc2O)n1,0,0,0,0,71.2
O=C(CCl)N1N=C(c2cccs2)CC1c1ccco1 (centres undefined),0,60.1,0,0,0
COc1ccc(CNC(=O)c2sc(=O)n(Cc3ccc(C)cc3)c2C)cc1,0,0,0,0,0
O=C1C(=C(I)I)c2ccccc2-c2ccccc21,0,86.3,0,0,0
SMILES,NR5A2 inv ag,SRC2 inh,NCOA3 inh,NR2F2 inh,SRC1 inh
O=C(O)CCCCCCCCc1cn(Cc2ccc(C(=O)c3ccccc3)cc2)nn1,0,0,0,0,0
CCn1c2ccccc2c2cc(NC(=O)COC(=O)c3cc(F)ccc3F)ccc21,-,0,-,0,-
Cn1cc([N+](=O)[O-])c(C(=O)Nc2cc(Oc3ccccc3)cc([N+](=O)[O-])c2)n1,0,0,0,0,0
COc1cccc(/C=N/Nc2ncnc3scc(-c4ccccc4)c23)c1O,98,0,88,0,85
CSc1nnc(NC(=O)c2nc(S(=O)(=O)Cc3cccc(C)c3)ncc2Cl)s1,0,56.4,0,0,0
N#CC1=C(N)C(C#N)(C#N)C(c2cccnc2)C2CC(c3ccccc3)CC=C12 (centres undefined),0,-,62.5,-,65.2
CCCC(=O)NC(c1ccccc1OC)c1ccc2cccnc2c1O (centres undefined),80,-,0,-,0
NC(=O)c1cccc(-c2coc3c(C(=O)NCc4cccnc4)cccc23)c1,0,0,0,0,0
